Assay results published in ChEMBL document CHEMBL3988442, “University of Dundee, Small-Polar-MMV Screening Library” (2021).
Out of some 67,000 compounds screened, about 300 (0.45%) showed an effect of 50% or more. The entries come from a sample that favours strong results as a whole.

molecular target: Polyketide synthase Pks13 (Mycobacterium tuberculosis (strain ATCC 25618 / H37Rv)) (UniProt I6X8D2); assay: Mycobacterium tuberculosis Polyketide synthase 13 Thioesterase (PKS13); assay type: functional; design: scale not given: in the data most compounds retested in dose-response had high values; settings: 30 µM
Sequence (I6X8D2 whole entry): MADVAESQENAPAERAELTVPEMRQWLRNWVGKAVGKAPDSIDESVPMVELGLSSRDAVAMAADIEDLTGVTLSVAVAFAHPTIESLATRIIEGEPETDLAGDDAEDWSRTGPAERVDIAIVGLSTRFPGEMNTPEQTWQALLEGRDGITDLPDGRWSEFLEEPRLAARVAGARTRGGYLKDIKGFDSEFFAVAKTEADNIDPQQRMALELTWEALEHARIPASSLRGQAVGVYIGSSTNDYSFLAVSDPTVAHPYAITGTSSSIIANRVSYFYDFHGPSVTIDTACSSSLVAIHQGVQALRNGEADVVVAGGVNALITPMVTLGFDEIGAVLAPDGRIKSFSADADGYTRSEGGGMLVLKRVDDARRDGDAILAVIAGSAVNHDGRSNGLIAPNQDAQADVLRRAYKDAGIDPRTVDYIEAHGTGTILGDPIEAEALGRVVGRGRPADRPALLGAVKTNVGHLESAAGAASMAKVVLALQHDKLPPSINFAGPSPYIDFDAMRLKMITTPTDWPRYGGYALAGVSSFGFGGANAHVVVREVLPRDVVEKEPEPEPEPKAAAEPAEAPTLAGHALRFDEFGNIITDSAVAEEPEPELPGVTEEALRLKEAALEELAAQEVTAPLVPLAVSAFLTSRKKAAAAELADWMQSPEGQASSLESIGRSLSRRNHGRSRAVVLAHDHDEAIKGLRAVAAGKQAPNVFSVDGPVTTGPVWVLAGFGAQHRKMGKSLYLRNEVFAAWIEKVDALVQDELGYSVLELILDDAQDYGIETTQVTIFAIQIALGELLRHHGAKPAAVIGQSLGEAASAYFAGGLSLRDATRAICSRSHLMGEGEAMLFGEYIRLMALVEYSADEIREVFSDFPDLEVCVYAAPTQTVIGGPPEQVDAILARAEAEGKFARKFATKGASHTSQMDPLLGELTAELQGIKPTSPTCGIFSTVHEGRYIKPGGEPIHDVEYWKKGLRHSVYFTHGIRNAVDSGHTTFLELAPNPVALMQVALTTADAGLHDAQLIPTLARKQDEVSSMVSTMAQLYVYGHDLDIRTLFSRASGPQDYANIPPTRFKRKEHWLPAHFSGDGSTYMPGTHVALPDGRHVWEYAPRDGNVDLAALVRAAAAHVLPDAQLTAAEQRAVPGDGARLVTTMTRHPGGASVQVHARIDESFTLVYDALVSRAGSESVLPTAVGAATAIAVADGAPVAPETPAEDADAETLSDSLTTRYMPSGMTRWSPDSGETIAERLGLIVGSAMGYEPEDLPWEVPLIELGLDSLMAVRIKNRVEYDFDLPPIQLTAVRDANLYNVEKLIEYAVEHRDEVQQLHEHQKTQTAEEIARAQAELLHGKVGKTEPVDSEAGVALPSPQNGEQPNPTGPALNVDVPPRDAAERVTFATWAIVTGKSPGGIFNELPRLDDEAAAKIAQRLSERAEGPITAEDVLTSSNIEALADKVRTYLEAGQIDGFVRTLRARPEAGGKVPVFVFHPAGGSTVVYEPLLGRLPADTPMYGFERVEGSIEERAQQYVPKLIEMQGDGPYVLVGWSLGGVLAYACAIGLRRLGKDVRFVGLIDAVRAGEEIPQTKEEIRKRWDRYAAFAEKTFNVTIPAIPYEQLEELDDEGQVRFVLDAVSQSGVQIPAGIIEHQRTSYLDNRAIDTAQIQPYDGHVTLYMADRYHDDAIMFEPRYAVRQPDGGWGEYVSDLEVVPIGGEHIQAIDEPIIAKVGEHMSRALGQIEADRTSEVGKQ

| Structure (SMILES) | Percent Effect |
| --- | --- |
| N[C@@H]1c2ccccc2C2(CCN(C(=O)c3ccccc3O)CC2)[C@H]1O | 1.94% |
| CN1C[C@@H]2CN(C(=O)NCc3ccccc3)CCC[C@]2(C(=O)O)C1 | -22.8% |
| CCCNC(=O)CCNc1cncc(-n2nc(C)cc2C)n1 | 52% |
| CCc1cnc(N2C[C@H]3CCCC(N(C)Cc4ccccn4)[C@H]3C2)nc1 (some centres undefined) | -25% |
| CCc1ncc2c(n1)CN(CC1CCCCO1)CC2 (centres undefined) | 78.1% |
| Cc1ccccc1CN1C[C@@H]2OCC(=O)N(CC(N)=O)[C@@H]2C1 | -35.3% |
| Cc1nnc(N2CC[C@H]3C[C@@H](C(=O)NC4CCCC4)O[C@H]3C2)s1 | -27.2% |
| Cn1ccc(C(=O)NCc2cccc(Cn3ccnc3)c2)cc1=O | -52% |
| CCN1C[C@H]2CCN(C(=O)Nc3ccccc3C)CC[C@H]2S1(=O)=O | -46.2% |
| C[C@@H]1C[C@@H]2CCN(Cc3nccs3)C[C@H]2O1 | -25.2% |
| N#Cc1ccc(C(=O)O)nc1/C=C/c1cccc(Br)c1 | -10.3% |
| Cc1csc2ncc(-c3ccnc(N4CCCC4)n3)c(=O)n12 | 137% |
| CC(Nc1cnn(C)c(=O)c1Cl)c1ccc(F)c(F)c1 (centres undefined) | 78.5% |
| O=C(NCCCn1nc2ccccn2c1=O)NCc1ccccc1 | 2.17% |
| O=C1CC(c2ccco2)c2sc(C(=O)O)c(-c3ccccc3)c2N1 (centres undefined) | 65.6% |
| CNC(=O)[C@H]1C[C@H]2OCC[C@H]2N(Cc2cccc3ccccc23)C1 | -14% |
| CCn1nnc(NCc2ccc(-c3ccc(Br)cc3)o2)n1 | 31.1% |
| CC(=O)NC(C)C(=O)Nc1ccc(OCc2cccc(F)c2)cc1C (centres undefined) | -35.8% |
| CCC(=O)NCC(=O)NCC(C)(C)c1cccc(Br)c1 | 50.4% |
| Cc1cccc(-n2nnnc2C(C)(C)Nc2ccccc2C)c1 | 71.2% |
| CNC(=O)[C@H]1C[C@@H]2CN(Cc3ccc(C)cc3)C[C@H]1O2 | -2.73% |
| CCc1cccc(C)c1NC(=O)C1CC(=O)N(Cc2ccccn2)C1 (centres undefined) | 58.8% |
| Cc1ccc(N2C[C@H]3CCC[C@@H](CN(C)C)[C@H]3C2)nn1 | -24.5% |

| Structure (SMILES) | Percent Effect |
| --- | --- |
| Cn1nc(C2CCNC2)c2c(C(=O)NCC(F)(F)F)cc(C3CC3)nc21 (centres undefined) | -7.7% |
| Cn1ccnc1CN1CCN(Cc2ccncc2)[C@@H]2CS(=O)(=O)C[C@@H]21 | -14% |
| Cc1cccc(N2CC[C@@H]3CN(C(=O)c4ccco4)CCO[C@@H]3C2)n1 | -34.3% |
| CC(C)(CO)CCCNC(=O)NC1(C)Cc2ccccc2C1 | 0.272% |
| Cc1oc(C(C)C)cc1C(=O)N1C[C@H]2CC[C@@H]1CN(C(=O)N(C)C)C2 | -5.27% |
| COC(=O)C(C)(C)NC(=O)c1cc2sc(N(C)C)nc2s1 | 52.3% |
| Cn1cnc(-c2nc(C(=O)NCCN3CCCC3)c3ccccn23)c1 | 18.6% |
| COc1ccc2c(c1)c(-c1nc(C)ncc1CN)cn2C | -1.61% |
| O=C(N[C@@H]1CN(Cc2ccccn2)[C@@H]2COC[C@@H]21)C1CCC1 | -11.8% |
| O=C(C1CC1)N1CCc2ccccc2C12CCNCC2 | 61.6% |
| COCC(=O)N1CC[C@@H]2O[C@H](COCc3ccncc3)CC[C@@H]21 | -12.9% |
| c1cncc(OC[C@]23COC[C@H]2CN(Cc2nccs2)C3)c1 | -6.85% |
| Cc1cc(C)c2cc(CNCc3ccco3)c3nn(C)c(=O)n3c2c1 | -29.8% |
| O=C(C1CCCO1)N1C[C@@H]2CCN(c3cnccn3)C[C@@H]2C1 (some centres undefined) | -10.1% |
| Cc1cc(S(=O)(=O)Nc2cccc(-n3cccc3)c2)sc1C(=O)O | 74% |
| CC(=O)N1C[C@H]2CN(CC3CC3)C(=O)[C@H]2C1 | -18.6% |
| CC(C)c1cc(C(F)(F)F)n2nc(CCC(=O)O)nc2n1 | 5.23% |
| COc1cccc(C(O)CN2CCN(c3cccc(C)c3)CC2)c1 (centres undefined) | 0.857% |
| Cc1ccnn1-c1ccc(C(=O)N2CCN(c3cnccn3)CC2)cc1 | 1.07% |
| O=C1CC(NCc2cnc(C3CCCCC3)nc2)CN1c1ccccc1 (centres undefined) | -18% |
| CN1CCCC[C@@H]2[C@H]1[C@@H](c1ccccc1)CCN2C(=O)c1ccccc1 | -32% |
| COCc1ccc(CNc2cncc(-n3cccn3)n2)cc1 | 52.2% |
| CNC(=O)[C@H]1C[C@@H]2CN(C(=O)c3ccccn3)C[C@@H]2N1S(C)(=O)=O | -6.49% |

| Structure (SMILES) | Percent Effect |
| --- | --- |
| Fc1cnc(N2CCO[C@H]3CN(CC4CCCC4)C[C@H]32)nc1 | -14.5% |
| O=C1CCCN1Cc1ncn2c1CN(C(=O)NC1CCCCC1)CCC2 | 29% |
| CC(NC(=O)CN(C)S(C)(=O)=O)c1nnc2n1CCCCC2 (centres undefined) | 76.2% |
| Cc1ccc([C@]2(O)CC[C@H]3CN(Cc4cccc(Cl)c4Cl)C[C@H]32)nc1 | -77.5% |
| CC(=O)N1[C@H](Cn2cncn2)C[C@@H]2CN(C(=O)NC3CC3)CC[C@@H]21 | 12.2% |
| Cc1cc(CN2CC[C@H]3C[C@H](C)O[C@@H]3C2)no1 | -27.6% |
| COc1ncccc1CN1C[C@H]2C[C@@H](C(=O)NCC3CC3)N(C)[C@H]2C1 | -7.18% |
| CCN(CC)C(=O)c1nnc2ccc(N3CCOCC3)cc2n1 | 51.7% |
| CCc1ccc(CN2C[C@H](OC)[C@H]3COC[C@H]32)o1 | -5.96% |
| CN(C)CCNC(=O)[C@H]1C[C@H]2CN(c3ncccn3)C[C@H]2N1C | -18.5% |
| COCC(=O)N1C[C@H]2CNC[C@@]2(C(=O)NCc2cccc3[nH]ccc23)C1 | -18.7% |
| Cc1nc2c(Nc3cccc(C#N)c3)nc(N)nc2n1C | 58.8% |
| COc1ccccc1-c1nc(C(=O)N(C)C)n2ccncc12 | 11.7% |
| O=C(c1cscn1)N1C[C@@H](Oc2cccnc2)[C@H]2OCCC[C@H]21 | 29.5% |
| COc1cc(N2C[C@@H]3COC[C@]3(COCc3ccncc3)C2)ncn1 | -5.91% |
| COCCN1CCO[C@@H]2CN(Cc3ccc(C)s3)C[C@@H]2C1 | -27.7% |
| O=C(Cc1ccsc1)N1C[C@@H]2OCCN(CC3CCCO3)[C@@H]2C1 (some centres undefined) | -0.843% |
| CN(C)c1ccc(C(=O)NCc2ccc(N3CCOCC3)cc2)cn1 | -1.83% |
| O=C(CC1CC1)N1C[C@H]2CN(CC3CC3)C(=O)[C@H]2C1 | -22.1% |
| CC(C)Cc1nc(CN2CCc3onc(-c4cccc(F)c4)c3C2)no1 | 3.75% |
| Cn1cc(CN2C[C@H](Oc3ncccc3F)[C@H]3OCCC[C@H]32)cn1 | 4.64% |
| CC(C)=CCN1CCN(C(=O)COc2ccccc2)[C@H]2CS(=O)(=O)C[C@H]21 | -8.58% |
| Cc1ccc(Cl)cc1C(=O)N1CCC2(CC1)c1ccccc1[C@@H](N)[C@@H]2O | -27.1% |
